From PubChem BioAssay (Tox21)
Where “and” joins values, the source holds several entries; their conditions need not be identical. Identical values can stand only once. Calls of active or inactive are those of the source. A call without a number means that no potency is given here. Unless noted, calls follow the shape of the dose curve; as a rule, active = well fitted curve in the direction sought with a large enough effect in the repeat runs; inconclusive = weak or mixed curves; inactive = no such curve, though single readings can be large; an effect the other way counts as inactive or inconclusive.

Columns and labels:
[1] = qHTS assay to identify small molecule antagonists of the thyroid receptor (TR) signaling pathway (AID 743065); settings: GH3.TRE-Luc, T3-stimulated luciferase inhibition, 23.5 h; series mostly up to 70.3 µM; also: nearly all actives have a fitted effect of over 55% in size
How it was run: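 GH3.TRE-Luc rat pituitary cells carrying two TR response elements driving luciferase were plated for 4 h, given compound plus 1 nM T3 (final), and incubated 23.5 h at 37 C. ONE-Glo luminescence measured reporter inhibition; CellTiter-Fluor fluorescence tracked cytotoxicity.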

[2] = system: thyroid hormone receptor (rat, GH3 cells); experiment: qHTS assay to identify small molecule agonists of the thyroid receptor (TR) signaling pathway (AID 743066; calls by dose curve); settings: GH3.TRE-Luc cells, TR agonist luciferase, 24 h; series mostly up to 83.9 µM
[3] = target: Estrogen receptor (Homo sapiens) (UniProt P03372); experiment: qHTS assay to identify small molecule antagonists of the estrogen receptor alpha (ER-alpha) signaling pathway (AID 743069; active = well fitted curve in the direction sought with a large enough effect in the signal ratio in the repeat runs, not every such curve was filed as active; inconclusive = weak or mixed curves, or effect the other way; inactive = no such curve, though single readings can be large or run the other way; the % refers to the signal ratio); settings: HEK293 ER-alpha-UAS-bla, beta-lactamase ratio, antagonist mode; series mostly up to 69.4 µM
Sequence of Estrogen receptor (Homo sapiens) (P03372 whole entry, looked up): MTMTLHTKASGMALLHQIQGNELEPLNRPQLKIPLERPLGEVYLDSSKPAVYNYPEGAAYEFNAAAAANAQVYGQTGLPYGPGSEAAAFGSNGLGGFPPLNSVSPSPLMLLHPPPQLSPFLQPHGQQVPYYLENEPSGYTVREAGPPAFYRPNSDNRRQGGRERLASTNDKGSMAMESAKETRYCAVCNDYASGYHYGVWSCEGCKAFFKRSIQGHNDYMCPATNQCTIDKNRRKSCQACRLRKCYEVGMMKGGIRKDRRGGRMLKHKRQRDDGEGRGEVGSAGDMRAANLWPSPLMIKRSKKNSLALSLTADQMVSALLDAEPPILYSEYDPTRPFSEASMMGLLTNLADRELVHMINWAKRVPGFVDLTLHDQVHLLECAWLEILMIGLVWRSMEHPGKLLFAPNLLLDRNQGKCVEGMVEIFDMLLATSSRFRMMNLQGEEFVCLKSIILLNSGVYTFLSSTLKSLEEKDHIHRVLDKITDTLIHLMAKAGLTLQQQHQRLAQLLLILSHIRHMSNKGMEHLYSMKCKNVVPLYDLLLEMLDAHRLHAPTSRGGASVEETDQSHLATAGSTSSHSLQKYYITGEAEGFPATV
How it was run: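 Screening used a UAS-driven beta-lactamase reporter integrated into HEK293 cells expressing ER-alpha, stimulated with 17beta-estradiol alongside test compounds over 18 hr at 37C; signal came from LiveBLAzer B/G FRET fluorescence.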

[4] = qHTS assay to identify small molecule antagonists of the estrogen receptor alpha (ER-alpha) signaling pathway - cell viability counter screen (AID 743074; calls by dose curve; also: nearly all actives have a fitted effect of over 45% in size); settings: ERalpha-bla HEK293 viability, CellTiter-Glo luminescence, 18 h; series mostly up to 69.4 µM
[5] = target: Estrogen receptor (Homo sapiens) (UniProt P03372); experiment: qHTS assay to identify small molecule agonists of the estrogen receptor alpha (ER-alpha) signaling pathway (AID 743075; calls by dose curve; also: potency is read from the fitted curve at half-maximal effect); settings: HEK293 ER-alpha-UAS-bla, beta-lactamase FRET ratio, 18 h; series mostly up to 70.1 µM
[6] = target: Estrogen receptor (Homo sapiens) (UniProt P03372); experiment: qHTS assay to identify small molecule agonists of the estrogen receptor alpha (ER-alpha) signaling pathway using the BG1 cell line (AID 743079); settings: BG1Luc4E2 cells, ERE-luciferase agonist, 22 h; series mostly up to 70.3 µM; also: nearly all actives have a fitted effect of over 20% in size; also: potency is read from the fitted curve at half-maximal effect
[7] = qHTS assay to identify small molecule antagonists of the estrogen receptor alpha (ER-alpha) signaling pathway using the BG1 cell line - cell viability counter screen (AID 743081); settings: BG1Luc4E2 viability, CellTiter-Fluor, 22 h; series mostly up to 70.3 µM;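 also: compound given together with 17beta-estradiol as the ER stimulus; nearly all actives have a fitted effect of over 45% in size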
[8] = target: Aromatase (Homo sapiens) (UniProt P11511); experiment: qHTS assay to identify aromatase inhibitors (AID 743083); settings: MCF-7 aro ERE, testosterone-driven ERE luciferase, 24 h; series mostly up to 70.3 µM; also: nearly all actives have a fitted effect of over 55% in size
Sequence of Aromatase (Homo sapiens) (P11511 whole entry, looked up): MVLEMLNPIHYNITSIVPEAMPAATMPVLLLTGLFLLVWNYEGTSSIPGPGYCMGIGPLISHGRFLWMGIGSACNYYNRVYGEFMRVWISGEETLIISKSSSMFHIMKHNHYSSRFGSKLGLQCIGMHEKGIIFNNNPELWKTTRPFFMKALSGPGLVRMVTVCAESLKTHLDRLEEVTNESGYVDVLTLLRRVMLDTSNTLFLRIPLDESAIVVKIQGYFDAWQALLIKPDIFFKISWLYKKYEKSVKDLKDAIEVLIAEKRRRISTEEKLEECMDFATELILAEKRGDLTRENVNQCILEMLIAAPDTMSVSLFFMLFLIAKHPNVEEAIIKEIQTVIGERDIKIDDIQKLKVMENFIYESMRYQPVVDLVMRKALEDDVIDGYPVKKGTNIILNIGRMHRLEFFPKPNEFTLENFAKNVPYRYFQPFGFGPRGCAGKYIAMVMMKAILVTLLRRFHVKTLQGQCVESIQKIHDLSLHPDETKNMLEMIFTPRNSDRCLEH

[9] = qHTS assay to identify aromatase inhibitors - cell viability counter screen (AID 743084); settings: MCF-7 aro ERE viability, CellTiter-Fluor, 24 h; series mostly up to 70.3 µM;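 also: cells stimulated with testosterone during compound exposure; nearly all actives have a fitted effect of over 55% in size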
[10] = target: Aryl hydrocarbon receptor (Homo sapiens) (UniProt P35869); experiment: qHTS assay to identify small molecule that activate the aryl hydrocarbon receptor (AhR) signaling pathway (AID 743085); settings: HepG2 AhR-luc (HG2L7.5c1), luciferase, 24 h; series mostly up to 70.3 µM; also: nearly all actives have a fitted effect of over 15% in size; also: potency is read from the fitted curve at half-maximal effect;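 as to activation: HG2L7.5c1 human HepG2 liver cells with stably integrated DRE-driven firefly reporter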
Sequence of Aryl hydrocarbon receptor (Homo sapiens) (P35869 whole entry, looked up): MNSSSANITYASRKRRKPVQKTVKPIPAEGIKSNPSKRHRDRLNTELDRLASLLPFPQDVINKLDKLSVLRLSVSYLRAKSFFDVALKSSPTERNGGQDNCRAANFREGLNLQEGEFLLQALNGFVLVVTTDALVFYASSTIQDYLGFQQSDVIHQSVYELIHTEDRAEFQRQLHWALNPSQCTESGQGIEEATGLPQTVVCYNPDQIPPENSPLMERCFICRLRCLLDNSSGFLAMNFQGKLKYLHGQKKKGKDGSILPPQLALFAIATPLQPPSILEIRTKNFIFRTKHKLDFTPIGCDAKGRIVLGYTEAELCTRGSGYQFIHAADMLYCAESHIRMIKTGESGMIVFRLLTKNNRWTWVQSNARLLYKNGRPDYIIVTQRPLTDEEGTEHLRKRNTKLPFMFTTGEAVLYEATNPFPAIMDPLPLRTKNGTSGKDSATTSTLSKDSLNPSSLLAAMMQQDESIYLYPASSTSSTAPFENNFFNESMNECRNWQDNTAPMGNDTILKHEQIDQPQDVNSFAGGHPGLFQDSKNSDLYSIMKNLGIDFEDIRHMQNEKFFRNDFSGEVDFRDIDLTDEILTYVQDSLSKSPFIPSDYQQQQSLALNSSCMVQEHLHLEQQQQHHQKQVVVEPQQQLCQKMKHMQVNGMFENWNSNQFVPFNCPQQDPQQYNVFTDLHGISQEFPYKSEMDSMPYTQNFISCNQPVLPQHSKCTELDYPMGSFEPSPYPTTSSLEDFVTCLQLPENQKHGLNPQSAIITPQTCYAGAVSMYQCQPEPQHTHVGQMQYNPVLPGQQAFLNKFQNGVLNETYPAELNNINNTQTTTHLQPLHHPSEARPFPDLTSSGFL
How it was run: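 Steps: seed HepG2-AhR-luc cells; allow 5 h at 37C; pin-transfer test compound or vehicle; incubate 24 h at 37C; add viability dye (30 min, 37C) and read fluorescence; add luciferase substrate (30 min, RT) and read luminescence.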

[11] = qHTS assay to identify small molecule that activate the aryl hydrocarbon receptor (AhR) signaling pathway - cell viability counter screen (AID 743086); settings: HepG2-AhR-luc viability, CellTiter-Fluor, 24 h; series mostly up to 70.3 µM;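 also: HepG2 liver cells carrying the AhR DRE luciferase reporter; nearly all actives have a fitted effect of over 45% in size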
How it was run: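 HepG2-AhR-luc (HG2L7.5c1) cells, 4000/well, were preincubated 5 h at 37C, exposed to compound in qHTS format for 24 hr at 37C, then given CellTiter-Fluor for 30 min; viability was read as fluorescence in the reporter wells.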

[12] = target: Peroxisome proliferator-activated receptor gamma (Homo sapiens) (UniProt P37231); experiment: qHTS assay to identify small molecule agonists of the peroxisome proliferator-activated receptor gamma (PPARg) signaling pathway (AID 743094; active = well fitted activation curve with a large enough effect in the signal ratio in the repeat runs, not every such curve was filed as active; inconclusive = weak or mixed curves, or effect the other way; inactive = no such curve, though single readings can be large or run the other way; the % refers to the signal ratio); settings: HEK293H PPARg-UAS-bla, beta-lactamase FRET ratio, 17 h; series mostly up to 57 µM
Sequence of Peroxisome proliferator-activated receptor gamma (Homo sapiens) (P37231 whole entry, looked up): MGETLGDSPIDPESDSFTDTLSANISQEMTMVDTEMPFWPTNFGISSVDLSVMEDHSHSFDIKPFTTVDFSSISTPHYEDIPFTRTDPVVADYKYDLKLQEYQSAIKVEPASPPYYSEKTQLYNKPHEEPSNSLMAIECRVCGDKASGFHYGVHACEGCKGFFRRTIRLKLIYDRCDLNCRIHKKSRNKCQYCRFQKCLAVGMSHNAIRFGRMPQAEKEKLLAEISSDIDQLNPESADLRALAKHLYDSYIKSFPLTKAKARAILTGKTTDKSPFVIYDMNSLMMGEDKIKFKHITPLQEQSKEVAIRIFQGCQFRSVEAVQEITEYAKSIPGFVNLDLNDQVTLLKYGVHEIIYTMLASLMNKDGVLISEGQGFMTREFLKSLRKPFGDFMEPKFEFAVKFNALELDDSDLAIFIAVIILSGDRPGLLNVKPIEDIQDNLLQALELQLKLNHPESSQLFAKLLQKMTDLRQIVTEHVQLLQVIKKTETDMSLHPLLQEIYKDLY
How it was run: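 Cell-based bla reporter, HEK293H background, PPARg-driven UAS. Pre-incubation 5 h, 37C, 5% CO2. Compound 17 h, 37C. Substrate 1 h RT; fluorescence.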

[13] = target: Peroxisome proliferator-activated receptor gamma (Homo sapiens) (UniProt P37231); experiment: qHTS assay to identify small molecule antagonists of the peroxisome proliferator-activated receptor gamma (PPARg) signaling pathway (AID 743191; calls by dose curve; also: nearly all actives have a fitted effect of over 30% in size); settings: HEK293H PPARg-UAS-bla, beta-lactamase ratio, antagonist, 17 h; series mostly up to 62.6 µM
How it was run: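 GeneBLAzer PPARg UAS-bla HEK293H cells carrying a UAS-driven beta-lactamase reporter were plated at 3000 cells/well, preincubated 5 h at 37C, then given compound for 17 h at 37C; LiveBLAzer B/G FRET substrate was read after 1 h at room temperature.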

[14] = qHTS assay to identify small molecule antagonists of the peroxisome proliferator-activated receptor gamma (PPARg) signaling pathway - cell viability counter screen (AID 743194); settings: PPARg-bla HEK293H viability, CellTiter-Glo luminescence, 17 h, co-treated with 50 nM rosiglitazone; series mostly up to 62.6 µM; also: nearly all actives have a fitted effect of over 55% in size
How it was run: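 PPARg-UAS-bla HEK293H cells were plated, rested 5 h at 37 C, then treated with compounds plus rosiglitazone (50 nM final) for 17 h at 37 C; viability was then read by CellTiter-Glo luminescence after 30 min at room temperature.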

[15] = qHTS assay for small molecule agonists of the antioxidant response element (ARE) signaling pathway - cell viability counter screen (AID 743203; calls by dose curve; also: nearly all actives have a fitted effect of over 55% in size); settings: ARE-bla HepG2 viability, CellTiter-Glo luminescence, 16 h; series mostly up to 73.3 µM
How it was run: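 Measured in the same wells as the beta-lactamase ARE reporter, this read-out is CellTiter-Glo luminescence from HepG2 ARE-bla cells given compounds for 16 hrs.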

[16] = qHTS assay for small molecule activators of the heat shock response signaling pathway (AID 743210; active = well fitted activation curve with a large enough effect in the signal ratio in the repeat runs, with a control signal flat, not every such curve was filed as active; inconclusive = weak or mixed curves; the % refers to the signal ratio;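 also: HeLa cells with beta-lactamase reporter driven by heat shock elements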); settings: HeLa HSE-bla reporter, beta-lactamase ratio, 5 h; series mostly up to 62.6 µM
How it was run: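 Activation of heat shock element-controlled beta-lactamase expression is measured in HeLa cells by LiveBLAzer FRET fluorescence, with compound exposure lasting 5 h at 37 C and substrate loading 2.5 h at room temperature.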

[17] = qHTS assay to identify small molecule agonists of the peroxisome proliferator-activated receptor delta (PPARd) signaling pathway - cell viability counter screen (AID 743211); settings: PPARd-bla HEK293H viability, CellTiter-Glo luminescence, 17 h; series mostly up to 62.6 µM; also: nearly all actives have a fitted effect of over 55% in size
How it was run: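 Viability of GeneBLAzer PPARd UAS-bla HEK293H cells was assessed after 17 h compound incubation at 37C, using CellTiter-Glo reagent added after the reporter read and luminescence recorded 30 min later.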

[18] = qHTS assay to identify small molecule antagonists of the estrogen receptor alpha (ER-alpha) signaling pathway using the BG1 cell line (AID 743080; calls by dose curve;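 also: BG1 cells stimulated with 17beta-estradiol alongside compound; nearly all actives have a fitted effect of over 25% in size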); settings: BG1Luc4E2 ERE-luciferase antagonist mode, luminescence; series mostly up to 70.3 µM
How it was run: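 Luciferase inhibition measured with ONE-Glo after 30 min at RT in BG1Luc4E2 cells given test compounds and 17beta-estradiol for 21.5 h at 37 C; CellTiter-Fluor viability read in the same wells beforehand.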

[19] = qHTS assay for small molecule agonists of the antioxidant response element (ARE) signaling pathway (AID 743202; active = well fitted activation curve with a large enough effect in the signal ratio in the repeat runs, not every such curve was filed as active; inconclusive = weak or mixed curves, or effect the other way; inactive = no such curve, though single readings can be large or run the other way; the % refers to the signal ratio); settings: HepG2 ARE-bla reporter, beta-lactamase FRET, 16 h; series mostly up to 73.3 µM
How it was run: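 Steps: seed ARE-bla HepG2 cells (2,000/well); incubate 5 h at 37 C; add compounds by pin tool; incubate 16 h at 37 C; add FRET substrate; read fluorescence after 2 h at RT.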

[20] = qHTS assay for small molecule activators of the heat shock response signaling pathway - cell viability counter screen (AID 743209); settings: HSE-bla HeLa viability, CellTiter-Glo luminescence, 5 h; series mostly up to 62.6 µM; also: nearly all actives have a fitted effect of over 50% in size
How it was run: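 Same-well multiplex: after 2.5 h room-temperature incubation with LiveBLAzer B/G substrate and fluorescence reading, CellTiter-Glo reagent was added to HSE-bla HeLa cells that had received compound for 5 h at 37 C; luminescence read after 30 min.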

Row | Structure (SMILES) | Potency [1] | outcome [2] | Potency [3] | Potency [4] | Potency [5] | Potency [6] | outcome [7] | outcome [8] | Potency [9] | Potency [10] | Potency [11] | Potency [12] | Potency [13] | outcome [14] | outcome [15] | outcome [16] | outcome [17] | Potency [18] | Potency [19] | outcome [20]
1 | CCCCCCCC1CCCC1=O (stereo not given) | inactive | inactive | inactive | inactive | inactive | inactive | inactive | inactive | inactive | inactive | inactive | inactive | inactive | inactive | inactive | inactive | inactive |  |  | 
2 | CCCCOC(=O)CCC(C)=O | inactive | inactive | inactive | inactive | inactive | inactive | inactive | inactive | inactive | inactive | inactive | inactive |  | inactive | inactive |  | inactive | inactive | inactive | inactive
3 | CN1CC(=O)N/C1=N/C(=O)Nc1cccc(Cl)c1 | inactive | inactive | inactive | inactive | inactive | 29.8 µM (active) and 5.31 µM (active) | inactive | inactive | inactive | 26.6 µM (active) and 1.68 µM (active) | inactive | inactive | inactive | inactive | inactive | inactive | inactive |  | inactive | inactive
4 | CCN[C@H]1C[C@H](C)S(=O)(=O)c2sc(S(N)(=O)=O)cc21 | inactive | inactive | inactive | inactive | inactive | inactive | inactive | inactive | inactive | inactive | inactive | inactive | inactive | inactive | inactive | inactive | inactive | inactive | inactive | inactive
5 | CCCC(C)C(=O)OCC (stereo not given) | inactive | inactive | inactive | inactive | inactive | inactive | inactive | inactive | inactive |  | inactive | inactive | inactive | inactive | inactive |  | inactive | inactive | inactive | inactive
6 | CC[C@H]1OC(=O)[C@H](C)[C@@H](O[C@H]2C[C@@](C)(OC)[C@@H](O)[C@H](C)O2)[C@H](C)[C@@H](O[C@@H]2O[C@H](C)C[C@H](N(C)C)[C@H]2O)[C@](C)(OC)C[C@@H](C)C(=O)[C@H](C)[C@@H](O)[C@]1(C)O | inactive | inactive | inactive | inactive | inactive | inactive |  | inactive | inactive |  | inactive | inactive | inactive | inactive | inactive | inactive | inactive | inactive | inactive | inactive
7 | Cc1cccc(C)c1NC(=O)CC12CCCN1CCC2 | inactive | inactive | inactive | inactive | inactive | inactive | inactive | inactive | inactive | inactive | inactive |  |  | inactive | inactive | inactive | inactive | inactive |  | inactive
8 | O=[N+]([O-])c1ccc(/C=N\O)o1 | inactive | inactive | inactive | inactive | inactive | inactive | inactive | inactive | inactive |  | inactive | inactive | inactive | inactive | inactive |  | inactive | inactive |  | 
9 | O=C(CO)[C@@H](O)[C@H](O)[C@@H](O)CO | inactive | inactive | inactive | inactive | inactive | inactive | inactive | inactive | inactive |  | inactive | inactive | inactive | inactive | inactive | inactive | inactive | inactive | inactive | inactive
10 | [O-][n+]1cccc(CO)c1 | inactive | inactive | inactive | inactive | inactive |  | inactive | inactive |  | inactive | inactive | inactive | inactive | inactive | inactive | inactive | inactive |  | inactive | inactive
11 | O=C(O)CC(C(=O)O)S(=O)(=O)O (stereo not given) | inactive | inactive |  | inactive | inactive | inactive | inactive | inactive | inactive | inactive | inactive | inactive | inactive | inactive |  |  | inactive | inactive | inactive | 
12 | CC(=O)N1C[C@H](O)C[C@H]1C(=O)O | inactive | inactive | inactive | inactive |  | 10.6 µM (active) | inactive | inactive | inactive |  | inactive |  |  | inactive | inactive | inactive | inactive | inactive |  | 
13 | CCOC(=O)c1ccccc1 | inactive | inactive | inactive | inactive | inactive |  | inactive | inactive | inactive |  |  | inactive | inactive | inactive | inactive | inactive | inactive | inactive | inactive | inactive
14 | CC(C)(C)OC(=O)c1cccc(N)c1 | inactive | inactive | inactive | inactive | 56.4 µM [inconclusive] (active) | 31.4 µM (active) | inactive | inactive | inactive |  | inactive | inactive | inactive | inactive | inactive | inactive | inactive |  | inactive | 
15 | C[C@H]1C[C@H]2[C@@H]3CCC4=CC(=O)C=C[C@]4(C)[C@H]3C(=O)C[C@]2(C)[C@@]1(O)C(=O)CO | inactive | inactive | inactive |  | inactive | inactive | inactive | inactive | inactive | inactive | inactive | inactive | inactive | inactive | inactive | inactive | inactive |  | inactive | 
